Growth data for 4 compounds are collected here from PubChem BioAssay (NCI).

Compounds without any hit were thinned out: in the full panel of roughly 83,000, 20% have a hit.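 Step 1: grow cells in 96-well plates. Step 2: add test compound at a single concentration. Step 3: incubate 48 h. Step 4: record percent growth.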 A number with no mark means an inactive call. Active and inactive are the calls of the source. How the source made its calls: active means growth percent below 10; inactive means the rest.

Holding throughout (experiment): NCI-60 one-dose screen, 48 h (100 = growth as untreated, 0 = no growth, -100 = all killed)
Holding throughout (settings): 10 µM unless noted

In assay [1] the test system is NCI-H23 lung.
Assay [2] has as its system NCI-H226 lung.
The test system of assay [3] is HOP-62 NSCLC.
In assay [4] the test system is NCI-H460 lung.
For assay [5], the system named is HOP-92 NSCLC.
For assay [6], the system named is NCI-H522 lung.
In assay [7] the test system is A549/ATCC NSCLC.
Assay [8] concerns 786-0 renal.
Assay [9] relates to COLO 205 colon.

`Nc1ccc(-c2ccc(N)c(Br)c2)cc1Br`: the growth in [1] was 53.9%; in [2], 56.9%; in assay [3], 55.4%; in assay [4], 44.3%; in assay [5], 41.8%; in assay [6], 57%. Further, the growth is 42.2% in assay [7], 52.9% in assay [8] and 82.6% in assay [9].
For `c1ccc(Cc2cccc[n+]2C(c2ccccc2)c2ccccc2)cc1`, the growth in assay [1] was 38.2%; in assay [2] it was 74.7%; in assay [3], 72%; in assay [4], 66.3%; in assay [5], 32.5%; in assay [6], 10.2%. Besides, the growth in [7] is 58.5%; in assay [8], 85.6%; in assay [9], 24.4%.
`Fc1ccc(NC(c2ccc(F)cc2)C2CCN(CCCCc3ccccc3)CC2)cc1` (stereo unspecified): the growth in assay [1] is 43.7%; in assay [2], 74.4%; in [3], 71.4%; in [4], 1.45% (active); in [5], 29.1%; in assay [6], 53.6%. The growth in assay [7] is 52.3%; in [8] it was 35.8%; in assay [9], -56.5% (active).
As to `Cn1cc(C2=C(c3cccc4ccccc34)C(=O)NC2=O)c2cc(Br)ccc21`, the growth in assay [1] was 93.5%; in assay [2], 103%; in assay [3] it was 111%; in assay [4] it was 104%; in assay [5], 171%; in [6], 99.8%. For the same compound, the results for the growth in assay [7], in assay [8] and in assay [9] were 91.3%, 84.7% and 92%, respectively.
